In PubChem BioAssay AID463173 (ICCB-Longwood Screening Facility, Harvard Medical School, 2010):
The whole screen tested about 52,000 compounds, of which about 4,300 (8.3%) were called active. What follows is part of a selection rich in actives, with near analogues and random picks from the rest. Values without a mark were called inactive. Rule as the data show it: active = survival mostly below about 52% (no sharp cut-off); inactive = mostly above about 56%.

Each compound was assayed on DeltatarO mutant (assay: growth inhibition of S. aureus wild type versus tarO mutant, primary screen, teichoic acid synthesis inhibitors, RN4220, OD600 (AID 463173)). Conditions: OD600, 18 h, hits give low values, screened at 18.75 µg/mL (by protocol).

Compound | survival
COc1ccc(N(C)C(=O)c2cn(C3CCCCC3)c(=O)c3c2c2ccccc2n3C)cc1 | 67%
COc1cccc(C2=NS(=O)(=O)N(C)C(C(=O)Nc3cccc(O)c3)=C2)c1 | 70%
CCOc1ccc(CC(=O)Nc2c(C(=O)c3ccccc3)oc3ccc(Cl)cc23)cc1OCC | 48%
COc1cc(NC(=O)CN2C(=O)C(c3ccc(C)cc3)=NC23CCCCCC3)cc(OC)c1 | 83%
COc1cc(NC(=O)C(CCS(C)(=O)=O)N2Cc3ccccc3C2=O)cc(OC)c1OC (stereo unspecified) | 55%
O=C(c1ccc(CS(=O)c2ccccc2Cl)o1)N1CCN(c2cccc(C(F)(F)F)c2)CC1 (stereo unspecified) | 60%
CC(C)CC(=O)Nc1cccc(-c2nc3ccccc3[nH]2)c1 | 68%
CN(Cc1ccccc1)S(=O)(=O)c1nnc(NC(=O)c2cccc(Cl)c2)s1 | 1% (active)
CCOc1ccc(OCC)c(Nc2cc(C)nc3nc(-c4ccco4)nn23)c1 | 17% (active)
COc1ccc(N2CCN(c3cc(C)nc4nc(-c5ccc(C)cc5)nn34)CC2)cc1 | 53%
CCc1ccc(C2c3c(-c4cc(C)ccc4O)n[nH]c3C(=O)N2CCO)cc1 (stereo unspecified) | 61%
O=C(NCc1ccccc1Cl)c1ccc2c(c1)N(Cc1ccccc1)C(=O)c1ccccc1S2 | 144%
COc1cccc(C2Nc3ccccc3-c3nnc(SCc4ccccc4)nc3O2)c1OC (stereo unspecified) | 140%
COc1ccc(N2CCN(C(=O)Cn3c(-c4cccs4)cc4ccccc43)CC2)cc1 | 80%
Cc1cc(C)c(NC(=O)c2nc3ccccc3nc2N2CCCCC2)c(C)c1 | 90%
O=C(CC1N=C2c3ccccc3N=C(SCc3ccc(F)cc3)N2C1=O)NCCc1ccccc1 (stereo unspecified) | 85%
O=C(NCc1nc2ccccc2n1Cc1ccccc1Cl)c1ccccc1 | 97%
CCOC(=O)c1c(-c2ccccc2)csc1NC(=O)c1cc(-c2cccc(Cl)c2)on1 | 59%
COc1cc(C(=O)OCc2cc(=O)n3nc(C(C)C)sc3n2)cc(OC)c1OC | 99%
Cc1ccc(-c2nc(-c3cccs3)c(-c3cccs3)[nH]2)cc1 | 62%
COc1ccc(Cn2ccnc2SCC(=O)NCc2ccco2)cc1 | 75%
Cc1cc(C)c(S(=O)(=O)Nc2cc(-c3cn4ccccc4n3)ccc2C)cc1C | 56%
CCOC(=O)c1c(SCC(=O)Nc2nc3ccccc3s2)nc(=O)[nH]c1C | 6% (active)
CCN(c1ccc(OC)cc1)S(=O)(=O)c1ccc2[nH]c(=O)ccc2c1 | 79%
Cc1ccccc1CNC(=O)Cn1nc(C)c2nn(-c3ccc(Cl)cc3)c(C)c2c1=O | 37% (active)
COc1ccccc1Nc1nn2c(=O)c3ccc(C(=O)NCCCOC(C)C)cc3nc2s1 | 71%
